Hits are enriched below; roughly 11% of the tested compounds scored in any of these assays.
HCV inhibitor = HCV inhibition. Huh7.5.1 HCVcc-Cre infection, luciferase reporter, 44 h. Potency, µM (series often up to 41.8 µM), for the others: at the top dose activity change, negative = inhibition, most hits filed as inhibitors. 3.4% of 340,000 active. AID 651820
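A cell-based infection assay in which seeded cells (1,000 per well) receive test compound after 4 h, are inoculated with HCVcc-Cre at approximately 0.5 moi, and are incubated 44 h before luminescence detection.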
AmpC inh no detg = AmpC beta-lactamase inhibition without detergent; P00811; Potency, µM (series often up to 57.1 µM), for inactives: at the highest dose activity change, negative = inhibition, actives largely listed as inhibitors; AID 485341; AmpC nitrocefin hydrolysis, absorbance 480 nm, 0.0001% Triton; 0.52% of 330,000 active;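 further: plate controls were no compound for no effect and no enzyme for full effect; nearly all actives have a fitted effect of over 20% in size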
Target sequence (P00811 whole entry, looked up): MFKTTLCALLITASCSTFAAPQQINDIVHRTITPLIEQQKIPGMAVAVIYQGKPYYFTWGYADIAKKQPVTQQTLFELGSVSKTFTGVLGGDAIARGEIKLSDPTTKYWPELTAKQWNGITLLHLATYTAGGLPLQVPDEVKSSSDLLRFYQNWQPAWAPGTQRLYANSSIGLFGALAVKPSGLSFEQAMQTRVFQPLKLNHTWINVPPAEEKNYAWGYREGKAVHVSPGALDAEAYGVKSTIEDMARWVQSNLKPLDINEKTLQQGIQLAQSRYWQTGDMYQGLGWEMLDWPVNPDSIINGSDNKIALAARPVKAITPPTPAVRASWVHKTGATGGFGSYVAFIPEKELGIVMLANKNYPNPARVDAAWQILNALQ
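AmpC (5.3 nM in the dispensed reagent) in 20 mM phosphate pH 7.0 with 0.01% (detergent screen) or 0.0001% Triton X-100 was preincubated with compounds for 15 min at room temperature. Nitrocefin was then added from an 800 uM solution, and hydrolysis was followed at 480 nm.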
Pf growth 48h = inhibits P. falciparum growth in the first generation, 48 h. P. falciparum luciferase growth in erythrocytes, 48 h. Potency, µM (top dose mostly 28.7 µM), for the others: at the highest dose activity change, negative = inhibition, usual class: inhibitors. 5.9% of 310,000 active. AID 504832
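Erythrocytes infected with P. falciparum carrying an integrated firefly luciferase reporter (2% hematocrit, 0.1% parasitemia final) were exposed to compounds in RPMI 1640 with 0.5% Albumax at 37 C, 5% CO2. Growth inhibition was scored as reduced luminescence.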
Pf growth 96h = P. falciparum growth inhibition at 96 hours; AID 504834; Potency, µM (highest dose often 28.7 µM), for inactives: at the top dose activity change, negative = inhibition, most hits filed as inhibitors; 6.9% of 320,000 active; P. falciparum luciferase reporter growth, 96 h
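Readout is luminescence from an integrated firefly luciferase in P. falciparum. Red cells, 2% hematocrit and 0.05% parasitemia final, were cultured with compound through two parasite generations (96 hours) at 37 C, 5% CO2.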
AmpC detergent = inhibitors of E. coli AmpC beta-lactamase with detergent | P00811 | AmpC hydrolysis of nitrocefin, absorbance 480 nm, 0.01% Triton | Potency, µM (doses to about 114 µM), for inactives: top-dose activity change, negative = inhibition, actives largely listed as inhibitors | 0.041% of 370,000 active;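 further: 0% = no-compound wells and -100% = no-enzyme wells; nearly all actives have a fitted effect of over 25% in size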
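20 mM phosphate pH 7.0 + 0.01% (detergent screen) or 0.0001% Triton X-100; 5.3 nM AmpC reagent; cpd preinc 15 min RT; nitrocefin (800 uM stock) to start; A480 q20 s × 4 min; Activity was normalised to no-enzyme and no-compound control wells.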
AMA1 RON2 block = inhibitors of Plasmodium falciparum AMA1-RON2 interaction. AlphaScreen AMA1-biotinylated RON2 peptide binding. 0.2% of 360,000 active. Potency, µM (titrated, usually from 58.2 µM), without a hit: top-dose activity change, negative = inhibition, usual class: inhibitors;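 further: 0% = vehicle wells and -100% = peptide control; nearly all actives have a fitted effect of over 45% in size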
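AMA1 (3D7) with his tag at 25 nM final met compounds first, then biotinylated RON2 peptide at 25 nM; detection used donor plus acceptor beads, 10 µg/mL apiece, read by AlphaScreen after 30 min at room temperature.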
The depositor's hits bear a star; ? = inconclusive; nt = not tested or not shown; [ ] = remark or other dose. The call rests on the fitted dose curve; in most records, active means well fitted curve in the direction sought with a large enough effect; inconclusive means small, poorly fitted or top-dose-only effect, or another doubt; inactive means no such curve, though single readings can be large; an effect the other way counts as inactive or inconclusive. Unless noted, on the % scale 0 is the no-effect control and ±100 the full control effect; potency means the concentration at half of the fitted maximal effect.

SMILES | HCV inhibitor | AmpC inh no detg | Pf growth 48h | Pf growth 96h | AmpC detergent | AMA1 RON2 block
O=S(=O)(c1ccccc1)c1nc(-c2ccccc2Cl)oc1N1CCCCCC1 | nt | nt | nt | nt | 24% | nt
O=C(COc1ccc(Cl)cc1)Nc1ccc2nc(SCC(=O)N3CCOCC3)sc2c1 | nt | nt | nt | nt | -4% | nt
CC(=O)Nc1ccccc1C(=O)C(=O)Nc1ccc(Cl)cc1 | -8% | -22% | 69% | 28% | -8% | 2%
CCOC(=O)c1ccc(-c2ccc(/C=N/NC(=O)CN(c3ccccc3Br)S(C)(=O)=O)o2)cc1 | 11µM* | -36% | -63% | 26% | 2% | 10%
CCc1ccc(NC(=O)C2CCCN(S(=O)(=O)c3ccc4c(c3)CC(C)N4C(C)=O)C2)cc1 (stereo unspecified) | ? | 102% | ? | 22% | 3% | -6%
Cc1cc2oc(=O)cc(C)c2cc1NC(=O)CCC(=O)O | -25% | -14% | nt | -2% | ? | -1%
COCCNC(=O)CCc1c(C)nc2c(-c3ccc(F)cc3)c(C)nn2c1C | -10% | 33% | nt | 13µM* | ? | 5%
Cc1ccc(NC(=O)Cn2cc(S(=O)(=O)c3ccccc3)c(=O)c3cc4c(cc32)OCO4)cc1 | nt | nt | nt | nt | -12% | nt
COc1ccc(N(C(=O)c2cccc(OC)c2OC)C2C=CS(=O)(=O)C2)cc1 (stereo unspecified) | 21% | 12% | 35% | 2.3µM* | 0% | -4%
CC1(C)CC(C)(c2ccc(O)cc2O)N(c2ccc3ccccc3c2)C(=S)N1 (stereo unspecified) | 10µM* | -28% | ? | ? | ? | -29%
CCN(CC)C(=O)Cn1cc(SCC(=O)Nc2ccc(C)cc2)c2ccccc21 | nt | nt | nt | nt | 13% | nt
Cc1[nH]n(-c2cccc([N+](=O)[O-])c2)c(=O)c1-c1ccccc1 | 0% | -20% | ? | 13µM* | ? | -9%
CNC(=O)c1cc(Oc2ccc(NC(=O)Nc3ccc(Cl)c(C(F)(F)F)c3)cc2)ccn1 | 11µM* | -22% | ? | 49% | 11% | 1%
CCOC(=O)c1ccccc1NC(=O)C1COc2ccccc2O1 (stereo unspecified) | ? | -10% | ? | ? | -8% | 4%
COc1ccc2c(c1)c(C(O)CN1CCC(Cc3ccccc3)CC1)c(C)n2C (stereo unspecified) | ? | 30% | 13µM* | 10µM* | 1% | -23%
CCOc1cc(C(=O)Nc2ccc(NC(=O)c3cc4ccccc4o3)c(OC)c2)cc(OCC)c1OCC | nt | nt | nt | nt | 3% | nt
CCOC(=O)N1CCN(C(=O)CCn2c(=S)[nH]c3ccsc3c2=O)CC1 | 19% | -10% | 19% | 9.3µM* | 0% | 20%
CC(=O)c1ccc(S(=O)(=O)N2CCc3ccccc3C2)cc1 | -11% | -2% | 13% | ? | -19% | 2%
Cc1ccc(CN2CCN(Cc3cnc(C)[nH]3)CC2CCO)cc1 (stereo unspecified) | -16% | 4% | -7% | 12µM* | -2% | 8%
O=C(N/N=C/c1cn(-c2ccccc2)nc1-c1ccc(F)cc1)c1ccc(Br)o1 | ? | -29% | 8.3µM* | ? | 2% | 1%
COC(=O)/C(=C\c1ccc([N+](=O)[O-])o1)NC(=O)c1ccccc1 | ? | -15% | nt | 13µM* | -4% | -4%
C=CCN(CC=C)C(=O)c1ccc2nc(Cc3ccc(OC)c(OC)c3)oc2c1 | 11µM* | 88% | ? | ? | 2% | 1%
COc1ccc(CCNS(=O)(=O)c2cc3c4c(c2)C(C)C(=O)N4CCC3)cc1OC (stereo unspecified) | -9% | 28% | 0% | ? | -5% | 1%
O=C(CNC(=S)N(Cc1ccccc1Cl)C1CCCC1)NCCCN1CCOCC1 | 28% | 160% | 10µM* | -18% | ? | -5%
CCOC(=O)C1=C(C)Nc2nc(C)nn2C1c1cc(OC)ccc1OC (stereo unspecified) | 20% | -11% | 17% | 8.3µM* | ? | 5%
SMILES | HCV inhibitor | AmpC inh no detg | Pf growth 48h | Pf growth 96h | AmpC detergent | AMA1 RON2 block
Cc1ccc(-c2cc(C(F)F)n3ncc(C(=O)N4CCN5CCCC5C4)c3n2)cc1 (stereo unspecified) | ? | 88% | 12µM* | nt | 4% | 1%
O=C(N/N=C/c1ccc([N+](=O)[O-])o1)C(O)c1ccccc1 (stereo unspecified) | ? | -6% | ? | ? | 8% | 34%
CC1CCc2nn(CC(=O)NCCN3CCOCC3)cc2C1 (stereo unspecified) | -2% | 11µM* | 15% | ? | 0% | -1%
CCN(Cc1nc2cc(Cl)ccc2c(=O)[nH]1)C(=O)C1CC(=O)N(c2cccc3ccccc23)C1 (stereo unspecified) | 8% | 235% | 10µM* | ? | 0% | 30%
COCCCNC(=O)Cn1c(=O)nc(-c2ccccc2)c2ccccc21 | nt | nt | nt | nt | 14% | nt
COc1cc(OC)c(C(=O)O/N=C(\N)c2ccc(C)cc2)cc1OC | 11µM* | 23% | ? | 80% | -4% | -9%
O=C(NCC(c1ccco1)S(=O)(=O)c1ccc(Cl)cc1)c1ccc(C(F)(F)F)cc1 (stereo unspecified) | nt | nt | nt | nt | -2% | nt
COc1ccccc1-c1c(C)nn2c(N3CCN(c4ccc(F)cc4)CC3)cc(C)nc12 | nt | nt | nt | nt | 5% | nt
CCc1ccc(NC(=O)Cn2c(=O)n(-c3ccc(Cl)c(Cl)c3)c(=O)c3c(C)c(C)sc32)cc1 | nt | nt | nt | nt | 23% | nt
CCOC(=O)c1c(CSc2ccccc2)n(C)c2cc(Br)c(OCC(O)CNC(CO)(CO)CO)cc12 (stereo unspecified) | ? | 77% | 12µM* | 13µM* | ? | ?
CCc1cc(=O)oc2cc(C)cc(OCC(=O)NCc3cccnc3)c12 | -3% | 2% | -1% | ? | -10% | 0%
CCOC(=O)C1=C(c2ccccc2)N2CCS(=O)(=O)N=C2S1 | -3% | -13% | -1% | 10µM* | 2% | -2%
COc1ccccc1NCC(=O)Nc1cc(S(=O)(=O)N2CCOCC2)ccc1N1CCOCC1 | 6% | 2% | ? | ? | 1% | 16%
CCNC(=O)CC1C(=O)N(C)C(=S)N1NC(=O)c1ccc(Cl)cc1 (stereo unspecified) | 19% | -8% | 57% | -29% | ? | 108%
Cc1cc(C(=O)CSc2nc3ccccc3[nH]2)c(C)n1Cc1ccco1 | ? | -56% | 57% | 0% | -13% | -22%
Cc1nn(-c2ccccc2)nc1C(=O)Oc1cc(C(F)(F)F)nn1-c1ccccc1 | 1% | -35% | 0.37µM* | -29% | 9% | 0%
CCOC(=O)CSc1nc2c(c(=O)[nH]c(=O)n2C)n1Cc1ccccc1 | 2.8µM* | -14% | -30% | ? | 1% | 9%
Cc1ccc2c(=O)c(C(=O)c3ccc(F)cc3)cn(CC(=O)NCc3ccccc3)c2n1 | nt | nt | nt | nt | 29% | nt
COc1cc2c(cc1OC)CN(c1nc(CN3CCCCC3)nc3sc4c(c13)CCCC4)CC2 | 22µM* | 381% | 3.3µM* | 1.9µM* | 7% | -22%

Assay outcomes as filed in PubChem BioAssay.
